PubChem BioAssay AID1159580 (chemical genetic matrix, 2015)
Several values for one entry are separate records, joined by “and”; a condition that tells them apart may be missing. Identical values can stand only once. About 2,000 (36%) of roughly 5,500 compounds were called active. About 18% were inconclusive and are not listed. Rule as the data show it: active = normalized growth mostly below about 0.91 (no sharp cut-off); inconclusive = no clear call, values can overlap the other calls; inactive = mostly above about 0.92. Some of the results follow.

Assay: chemical genetic growth profiling, strain panel (AID 1159580);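 also: tested at 20 µM; growth read once vehicle control cultures reached saturation at 30 °C; 1 = growth at the plate median or of vehicle wells; lower values mean less growth of the strain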
Details: growth OD

Measured: normalized growth

CN=C(NC#N)NCCSCc1nc[nH]c1C
inactive: S. cerevisiae deletion strains, locus YJR075W, strain HOC1, stronger effect = lower value 1.01 | S. cerevisiae deletion strains, locus YKL009W, strain mrt4, stronger effect = lower value 1.03 | S. cerevisiae deletion strains, locus YKL068W, stronger effect = lower value 0.992 | S. cerevisiae deletion strains, locus YKL085W, strain MDH1 (second series), stronger effect = lower value 0.992 | S. cerevisiae deletion strains, locus YKL085W, strain MDH1, stronger effect = lower value 0.992 | S. cerevisiae deletion strains, locus YKL160W, strain elf1, stronger effect = lower value 0.986 | S. cerevisiae deletion strains, locus YKL190W, strain CNB1, stronger effect = lower value 1 | S. cerevisiae deletion strains, locus YKR001C, strain vps1, stronger effect = lower value 0.998 | S. cerevisiae deletion strains, locus YKR026C, strain gcn3, stronger effect = lower value 1 | S. cerevisiae deletion strains, locus YKR091W, strain srl3, stronger effect = lower value 1 | S. cerevisiae deletion strains, locus YLL001W, strain dnm1, stronger effect = lower value 1 | S. cerevisiae deletion strains, locus YLL026W, stronger effect = lower value 0.997 | S. cerevisiae deletion strains, locus YLL041C, strain sdh2, stronger effect = lower value 1 | S. cerevisiae deletion strains, locus YLR027C, strain aat2, stronger effect = lower value 1.01 | S. cerevisiae deletion strains, locus YLR039C, strain RIC1, stronger effect = lower value 1 | S. cerevisiae deletion strains, locus YLR058C, strain SHM2, stronger effect = lower value 0.989 | S. cerevisiae deletion strains, locus YLR102C, strain apc9, stronger effect = lower value 0.985 | S. cerevisiae deletion strains, locus YLR113W, strain HOG1, stronger effect = lower value 1.03 | S. cerevisiae deletion strains, locus YLR221C, strain rsa3, stronger effect = lower value 0.986 | S. cerevisiae deletion strains, locus YLR258W, strain gsy2, stronger effect = lower value 1.02 | S. cerevisiae deletion strains, locus YLR262C, strain YPT6 (second series), stronger effect = lower value 1.01 | S. cerevisiae deletion strains, locus YLR262C, strain YPT6, stronger effect = lower value 1.01 | S. cerevisiae deletion strains, locus YLR268W, strain sec22, stronger effect = lower value 0.955 | S. cerevisiae deletion strains, locus YLR320W, strain mms22, stronger effect = lower value 0.982 | S. cerevisiae deletion strains, locus YLR330W, strain CHS5, stronger effect = lower value 0.991 | S. cerevisiae deletion strains, locus YLR342W, strain FKS1 (second series), stronger effect = lower value 1.01 | S. cerevisiae deletion strains, locus YLR342W, strain FKS1, stronger effect = lower value 1 | S. cerevisiae deletion strains, locus YLR357W, strain rsc2, stronger effect = lower value 0.979 | S. cerevisiae deletion strains, locus YLR370C, strain arc18, stronger effect = lower value 1.01 | S. cerevisiae deletion strains, locus YLR371W, strain rom2, stronger effect = lower value 0.993 | S. cerevisiae deletion strains, locus YLR384C, strain iki3, stronger effect = lower value 0.998 | S. cerevisiae deletion strains, locus YLR418C, strain cdc73, stronger effect = lower value 1.03 | S. cerevisiae deletion strains, locus YML016C, strain PPZ1, stronger effect = lower value 0.997 | S. cerevisiae deletion strains, locus YML032C, strain rad52, stronger effect = lower value 0.986 | S. cerevisiae deletion strains, locus YML120C, strain ndi1, stronger effect = lower value 0.993 | S. cerevisiae deletion strains, locus YML124C, strain tub3, stronger effect = lower value 0.98 | S. cerevisiae deletion strains, locus YMR058W, strain fet3, stronger effect = lower value 1 | S. cerevisiae deletion strains, locus YMR078C, strain ctf18, stronger effect = lower value 0.986 | S. cerevisiae deletion strains, locus YMR125W, strain sto1, stronger effect = lower value 0.996 | S. cerevisiae deletion strains, locus YMR129W, stronger effect = lower value 1 | S. cerevisiae deletion strains, locus YMR205C, strain PFK2, stronger effect = lower value 0.994 | S. cerevisiae deletion strains, locus YMR223W, strain ubp8, stronger effect = lower value 1.02 | S. cerevisiae deletion strains, locus YMR231W, strain pep5, stronger effect = lower value 0.999 | S. cerevisiae deletion strains, locus YMR263W, strain SAP30, stronger effect = lower value 0.998 | S. cerevisiae deletion strains, locus YMR307W, strain GAS1, stronger effect = lower value 1 | S. cerevisiae deletion strains, locus YNL067W, strain RPL9B, stronger effect = lower value 1 | S. cerevisiae deletion strains, locus YNL071W, strain lat1, stronger effect = lower value 1.01 | S. cerevisiae deletion strains, locus YNL128W, strain TEP1, stronger effect = lower value 0.991 | S. cerevisiae deletion strains, locus YNL153C, strain GIM3, stronger effect = lower value 0.994 and 1.05 | S. cerevisiae deletion strains, locus YNL175C, strain NOP13, stronger effect = lower value 1 | S. cerevisiae deletion strains, locus YNL183C, strain NPR1, stronger effect = lower value 1 | S. cerevisiae deletion strains, locus YNL197C, strain WHI3, stronger effect = lower value 1.02 | S. cerevisiae deletion strains, locus YNL209W, strain ssb2, stronger effect = lower value 1 | S. cerevisiae deletion strains, locus YNL224C, strain SQS1, stronger effect = lower value 0.993 | S. cerevisiae deletion strains, locus YNL233W, strain BNI4, stronger effect = lower value 0.988 | S. cerevisiae deletion strains, locus YNL248C, strain rpa49, stronger effect = lower value 0.996 | S. cerevisiae deletion strains, locus YNL250W, strain rad50, stronger effect = lower value 0.953 | S. cerevisiae deletion strains, locus YNL271C, strain bni1, stronger effect = lower value 0.965 | S. cerevisiae deletion strains, locus YNL298W, strain CLA4, stronger effect = lower value 0.971 | S. cerevisiae deletion strains, locus YNL307C, strain MCK1, stronger effect = lower value 0.996 | S. cerevisiae deletion strains, locus YNL322C, strain KRE1 (second series), stronger effect = lower value 0.989 | S. cerevisiae deletion strains, locus YNL322C, strain KRE1, stronger effect = lower value 1 | S. cerevisiae deletion strains, locus YNR049C, strain mso1, stronger effect = lower value 1 | S. cerevisiae deletion strains, locus YNR052C, strain pop2, stronger effect = lower value 1 | S. cerevisiae deletion strains, locus YOL006C, strain TOP1, stronger effect = lower value 1.01 | S. cerevisiae deletion strains, locus YOL012C, strain htz1 0.875 | S. cerevisiae deletion strains, locus YOL147C, strain pex11, stronger effect = lower value 0.973 | S. cerevisiae deletion strains, locus YOR001W, strain rrp6, stronger effect = lower value 0.999 | S. cerevisiae deletion strains, locus YOR061W, strain CKA2, stronger effect = lower value 0.99 | S. cerevisiae deletion strains, locus YOR069W, strain VPS5, stronger effect = lower value 0.99 | S. cerevisiae deletion strains, locus YOR070C, strain gyp1, stronger effect = lower value 0.996 | S. cerevisiae deletion strains, locus YOR080W, strain dia2, stronger effect = lower value 1 | S. cerevisiae deletion strains, locus YOR083W, strain WHI5 (second series), stronger effect = lower value 1.04 | S. cerevisiae deletion strains, locus YOR083W, strain WHI5, stronger effect = lower value 0.981 | S. cerevisiae deletion strains, locus YOR106W, strain vam3, stronger effect = lower value 0.979 | S. cerevisiae deletion strains, locus YOR136W, strain idh2, stronger effect = lower value 0.994 | S. cerevisiae deletion strains, locus YOR144C, strain elg1, stronger effect = lower value 0.983 | S. cerevisiae deletion strains, locus YOR184W, strain ser1, stronger effect = lower value 0.993 | S. cerevisiae deletion strains, locus YOR231W, strain MKK1, stronger effect = lower value 1.03 | S. cerevisiae deletion strains, locus YOR265W, strain rbl2, stronger effect = lower value 0.999 | S. cerevisiae deletion strains, locus YOR270C, strain vph1, stronger effect = lower value 1.02 | S. cerevisiae deletion strains, locus YOR290C, strain snf2, stronger effect = lower value 0.972 | S. cerevisiae deletion strains, locus YOR316C, strain cot1, stronger effect = lower value 0.991 | S. cerevisiae deletion strains, locus YPL051W, strain arl3, stronger effect = lower value 0.991 | S. cerevisiae deletion strains, locus YPL055C, strain LGE1, stronger effect = lower value 1.05 | S. cerevisiae deletion strains, locus YPL078C, strain atp4, stronger effect = lower value 1.01 | S. cerevisiae deletion strains, locus YPL106C, strain sse1, stronger effect = lower value 0.972 | S. cerevisiae deletion strains, locus YPL240C, strain hsp82, stronger effect = lower value 1 | S. cerevisiae deletion strains, locus YPL241C, strain CIN2, stronger effect = lower value 0.995 and 1.01 | S. cerevisiae deletion strains, locus YPL256C, strain CLN2, stronger effect = lower value 1.06 | S. cerevisiae deletion strains, locus YPR119W, strain clb2, stronger effect = lower value 0.978 | S. cerevisiae deletion strains, locus YPR141C, strain kar3, stronger effect = lower value 0.97 | S. cerevisiae deletion strains, locus YPR163C, strain tif3, stronger effect = lower value 0.984 | S. cerevisiae deletion strains, locus YPR167C, strain met16, stronger effect = lower value 0.986 | S. cerevisiae deletion strains, strain wtn01, stronger effect = lower value 1.01 | S. cerevisiae strains, strain wild type, stronger effect = lower value 0.998
